In all, about 360,000 compounds went through this assay and about 2,900 (0.81%) were called active. For the sample, actives were picked, then their nearest neighbours and some compounds at random. Unmarked numbers belong to inactive results.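 How the source made its calls: active means inhibition above the mean inhibition across every tested compound plus 3 SD (cut at about 22% in these data); inactive means the rest.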
Each molecule was assayed against Perilipin-5 (Homo sapiens) + 1-acylglycerol-3-phosphate O-acyltransferase ABHD5 (Homo sapiens) (UniProt Q00G26+Q8WTS1) (assay: ABHD5-PLIN5 interaction inhibitors, primary screen, cell lysate, split luciferase complementation, luminescence (AID 602281;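 further: 0% = DMSO only wells and the 100% control is not disclosed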)). Details: Split G. princeps luciferase complementation, 4 h, at 4 µM, hits give high values.
Sequence of Perilipin-5 (Homo sapiens) + 1-acylglycerol-3-phosphate O-acyltransferase ABHD5 (Homo sapiens) (Q00G26 whole entry, looked up): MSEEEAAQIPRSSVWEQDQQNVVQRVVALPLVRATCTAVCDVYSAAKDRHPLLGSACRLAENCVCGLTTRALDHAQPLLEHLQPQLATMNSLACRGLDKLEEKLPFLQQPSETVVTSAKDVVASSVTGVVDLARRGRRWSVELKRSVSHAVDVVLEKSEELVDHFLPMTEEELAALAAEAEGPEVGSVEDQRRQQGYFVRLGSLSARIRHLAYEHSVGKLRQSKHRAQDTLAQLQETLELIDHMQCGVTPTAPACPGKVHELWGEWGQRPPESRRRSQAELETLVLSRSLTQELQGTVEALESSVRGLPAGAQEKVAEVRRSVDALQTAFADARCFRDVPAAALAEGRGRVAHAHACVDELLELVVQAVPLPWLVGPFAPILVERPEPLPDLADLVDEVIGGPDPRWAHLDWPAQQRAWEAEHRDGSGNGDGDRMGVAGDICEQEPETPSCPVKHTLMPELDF
Sequence of Perilipin-5 (Homo sapiens) + 1-acylglycerol-3-phosphate O-acyltransferase ABHD5 (Homo sapiens) (Q8WTS1 whole entry, looked up): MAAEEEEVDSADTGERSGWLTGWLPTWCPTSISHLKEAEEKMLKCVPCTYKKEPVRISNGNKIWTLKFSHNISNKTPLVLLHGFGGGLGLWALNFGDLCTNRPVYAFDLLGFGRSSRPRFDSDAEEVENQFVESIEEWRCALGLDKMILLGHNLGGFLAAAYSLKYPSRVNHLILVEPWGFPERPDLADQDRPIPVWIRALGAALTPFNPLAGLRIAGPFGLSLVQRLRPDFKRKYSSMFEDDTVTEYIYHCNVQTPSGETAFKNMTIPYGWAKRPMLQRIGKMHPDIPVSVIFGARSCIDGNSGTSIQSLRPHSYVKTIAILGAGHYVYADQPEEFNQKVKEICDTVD
c1ccc2c(c1)C(=NC1CCCCC1)NC2=NC1CCCCC1 was tested, and the inhibition was 10.2%. In the case of C[C@@H]1C[C@@H]2O[C@H]2/C=C\C=C\C(=O)Cc2c(Cl)c(O)cc(O)c2C(=O)O1, the inhibition is reported as 27.7% (active). COC(=O)c1ccccc1Oc1c(F)c(F)nc(N2CCOCC2)c1F showed an inhibition of -7.97%. In the case of COC(=O)c1cnn2c(C(F)(F)F)cc(-c3ccco3)nc12, the inhibition is reported as 32.2% (active). For O=S(=O)(NC1CC1)c1ccc(F)c(F)c1, the inhibition was 7.64%. Molecule Cc1ccc(C(c2sc3nc(C)nn3c2O)N2CCN(c3ccccc3)CC2)cc1 (stereo not given) has an inhibition of 2.33%. COc1ccc(N(Cc2cc3ccc(C)cc3[nH]c2=O)S(=O)(=O)c2ccccc2)cc1 was tested, and the inhibition was -3.39%. In the case of Cc1ccnc(NC(=O)CCC(=O)N(CC(=O)NCc2ccccc2)Cc2ccco2)c1, the inhibition is reported as 1.15%. With CCN(CC)CCN(C(=O)c1ccc2c(c1)CCCC2)c1nc2c(OC)cccc2s1 the inhibition was 25% (active). Molecule O=C(C(=O)N1CCc2ccccc2C1)c1c[nH]c2ccccc12 has an inhibition of 0.81%. For O=C(COc1ccc(S(=O)(=O)N2CCCCC2)cc1)NCc1ccccn1, the inhibition was -0.42%. Molecule COc1ccc(C(=O)COC(=O)CN2C(=O)C3CC=CCC3C2=O)c(OC)c1 (stereo not given) has an inhibition of -4.32%. For CC(=O)N(c1ccc2oc(=O)sc2c1)S(=O)(=O)c1ccc(C)cc1, the inhibition was 36.7% (active). CCCCN(CCCC)CCNC(=O)CN1C(=O)COc2ccc(S(=O)(=O)N3CCOCC3)cc21 showed an inhibition of -1.64%. In the case of O=C(Cn1cnc2c(nnn2-c2ccccc2)c1=O)N1CCC(Cc2ccccc2)CC1, the inhibition is reported as 7.96%. Oc1c(C(c2ccco2)N2CCC3(CC2)OCCO3)sc2ncnn12 (stereo not given) showed an inhibition of 12.2%. Cc1ccc(C(=O)NC(=S)NCc2cccnc2)cc1 gave an inhibition of 2.77%. O=C(Nc1ccccc1Cl)/C(Cl)=C(\Cl)S(=O)c1ccccc1 (stereo not given) was tested, and the inhibition was 81.7% (active). In the case of O=C(NC1CCCCC1)C(c1cc2ccccc2o1)n1c(=O)c(-c2ccco2)nc2ccccc21 (stereo not given), the inhibition is reported as 78.2% (active). For NC(=O)C(Cc1ccccc1)NC(=O)C12CC3CC(CC(C3)C1)C2 (stereo not given), the inhibition was -7.59%. In the case of CCOCN(C(=O)Cn1c(C(C)O)nc2ccccc21)c1c(C)cccc1CC (stereo not given), the inhibition is reported as -2.38%. In the case of CC(C)NC(=S)N1CCN(S(C)(=O)=O)CC1, the inhibition is reported as -5.54%. With C=CCNC(=O)/C=C/c1ccc(C(C)C)cc1 the inhibition was -1.9%. CCCCN1C(N)=NC[C@@H]1CC1CCCCC1 was tested, and the inhibition was 10.6%. In the case of O=C(Nc1ccccc1Cl)NC1(C(=O)N2CCOCC2)CCCCC1, the inhibition is reported as -0.52%. With Cc1ccccc1CN1C[C@@H]2C[C@@H](c3cn(C)nc3-c3ccccc3)N3CCC[C@@]23C1=O the inhibition was 22.1% (active). With O=S(=O)(/C=C/c1ccccc1)N1CCNCC1 the inhibition was -10.8%. CCCOC1CCCN(C(=O)c2cc(COc3cncc(Cl)c3)on2)C1 (stereo not given) gave an inhibition of 1.32%. In the case of Cc1ccc(SC(C)C(=O)NCc2ccc(F)cc2)cc1 (stereo not given), the inhibition is reported as -1.06%. In the case of COCCN(CCOC)c1nc(N)c2c(N)nc3c(c2c1C#N)CC(=O)N3Cc1ccc(Cl)cc1, the inhibition is reported as 32.7% (active). In the case of CC1=C(C(=O)N2CCOCC2)CC(CC(=O)NCc2ccco2)C(=O)N1Cc1ccc(F)cc1 (stereo not given), the inhibition is reported as 5.09%. For O=C(COC(=O)c1ncc(Cl)c(Cl)c1Cl)NCc1cccs1, the inhibition was 0.28%. In the case of COc1ccccc1CNC(=O)Cn1cc2c(n1)CCCC2, the inhibition is reported as 8.04%. COC(=O)c1nc(NC(=O)c2ccc(C(C)(C)C)cc2)n[nH]1 was tested, and the inhibition was 81.5% (active). With CC(=O)NC1CCN(CC(=O)Nc2nccs2)CC1 the inhibition was 6.01%. Work on Cc1cc(C)c(NC(=O)CN2C(=O)NC(Cc3ccccc3)C2=O)c(C)c1 (stereo not given) yielded an inhibition of 3.3%. CC(=O)c1ccc(N=C2SCCCN2C(=O)C2CCCCC2)cc1 gave an inhibition of -0.57%. For Fc1ccc(Nc2nnns2)cc1, the inhibition was -1.08%. COc1ccccc1NC(=O)CC(NCCN(C)C)C(=O)O (stereo not given) gave an inhibition of 0.5%. In the case of Cc1nn(C)c(C)c1C(C)NC(=O)c1ccc(OC2CCN(Cc3ccccn3)CC2)cc1 (stereo not given), the inhibition is reported as 11.1%. For COc1cccc(NCCC(=O)c2cccc([N+](=O)[O-])c2)c1, the inhibition was -2.37%. Work on Cc1cc(C)cc(N)c1 yielded an inhibition of -4.69%. For Cc1cc(C)nc(NS(=O)(=O)c2ccc(N3C(=O)C4CCCCC4C3=O)cc2)n1 (stereo not given), the inhibition was -6.56%. With COc1ccc(C(C[N+](=O)[O-])n2nc(C)cc2C)cc1 (stereo not given) the inhibition was 54.3% (active). Clc1cccc(Cc2c(-c3cccc(Cl)c3)nc3ccc(Cl)cn23)c1 gave an inhibition of -8.19%. In the case of COc1ccc(C(=O)c2c3ccc([N+](=O)[O-])cc3[n+]([O-])n2CCCN)cc1, the inhibition is reported as -9.06%. For CCCC/C(C)=N/NC(=O)NC1CCCCC1, the inhibition was -3.36%. CCN(CC)S(=O)(=O)c1cccc(-c2n[nH]c(=S)n2/N=C/c2ccc(C(=O)OC)cc2)c1 was tested, and the inhibition was -11.2%. Molecule COc1ccc(C(CNC(=O)COc2ccc([N+](=O)[O-])cc2)N2CCCCC2)cc1 (stereo not given) has an inhibition of -7.05%. CN(C)CCCNC(=O)/C=C/c1ccc(OCc2c(F)cccc2Cl)cc1 was tested, and the inhibition was 28.6% (active). CN(C)C(=O)c1ccc(NC(=O)c2ccccc2-c2ccccc2)cc1 was tested, and the inhibition was 2.67%. In the case of Cc1cc(C)nc(S/C=C/C(=O)c2ccccc2)n1, the inhibition is reported as 65.4% (active). With CCOC(=O)N1CCN(S(=O)(=O)c2ccc3c(c2)C(C)C(=O)N3)CC1 (stereo not given) the inhibition was 2.99%. COc1cccc(OC)c1CN(C)C(=O)c1cnccc1C(F)(F)F was tested, and the inhibition was 4.28%. Cc1cc2nc(-c3ccc(Cl)cc3)c(Cc3cccc(F)c3)n2c(C)c1Br was tested, and the inhibition was -5.68%. C=CCNCCCCOc1ccccc1 showed an inhibition of -2.87%. With NC(=O)c1ccccc1N=Cc1ccc2ccccc2c1 the inhibition was 2.42%. Molecule COC(=O)CN(c1nc(C)c(Cl)c(OC)n1)S(=O)(=O)c1ccc(C)cc1 has an inhibition of -6.3%. Molecule CC(OC(=O)CCCOc1ccccc1)C(=O)Nc1ccc(Cl)cn1 (stereo not given) has an inhibition of -0.81%. In the case of Cc1cc(C)c(NC(=O)C[N+](C)(C)CC(O)COc2cccc3ccccc23)c(C)c1 (stereo not given), the inhibition is reported as 33% (active). Cn1c(=S)sc2ccc3ccccc3c21 gave an inhibition of 1.97%. With COC(=O)COc1cccc2c(=O)n(CC(=O)NCc3ccccc3)ccc12 the inhibition was -4.9%. CCN1CCN(CCNC(=O)c2ccc3c(c2)NC(=O)/C(=C\c2cccc(Cl)c2)S3)CC1 was tested, and the inhibition was 12.3%. O=C(CSc1nc(C2CC2)nc2ccccc12)Nc1cccc(O)c1 showed an inhibition of -2.61%. For N#Cc1ccc(C(=O)OCC(=O)NC(=O)NC2CCCCC2)cc1, the inhibition was -1.6%. For Cc1csc(NC(=O)NC2(C(F)(F)F)Oc3ccccc3O2)n1, the inhibition was 49.8% (active). In the case of Cc1cccc(NC(=O)c2nc(S(=O)(=O)Cc3ccccc3)ncc2Cl)c1, the inhibition is reported as 72.4% (active). Work on CCOc1ccc(N(CC(=O)NCCc2ccc(OC)cc2)S(C)(=O)=O)cc1 yielded an inhibition of -0.93%. CN(CCO)S(=O)(=O)c1ccc2c(c1)C(=O)c1cc(S(=O)(=O)N(C)CCO)ccc1-2 showed an inhibition of -0.45%. COc1ccc(S(=O)(=O)Nc2ccc3oc(C)c(C(C)=O)c3c2)cc1 showed an inhibition of 4.01%. CCCn1c(=O)c2[nH]c(C3CCCC3)nc2n(CCC)c1=O showed an inhibition of 4.3%. Molecule O=C(CN1C2CCC1CC(NC(=O)C1CC1)C2)NCc1ccccc1 (stereo not given) has an inhibition of -2.07%. Molecule NS(=O)(=O)c1ccc(CNC(=O)c2cc(S(=O)(=O)N3CCOCC3)ccc2N2CCCC2)cc1 has an inhibition of 4.8%. Work on Cc1cc(C(=O)NCCc2ccc(Cl)cc2)n(-c2ccccc2)n1 yielded an inhibition of 1.98%. COC(C/C=C/C(=O)[C@@H](C)OCc1ccccc1)OC was tested, and the inhibition was 24.4% (active). With CC1(C(=O)NS(=O)(=O)c2ccccc2)CCN1C(=O)C/C=C/c1ccccc1 (stereo not given) the inhibition was 11%. In the case of CCC(C)NC(=O)C1CCC(=O)N1Cc1ccc(C)cc1 (stereo not given), the inhibition is reported as 2%. Molecule CCCc1nc2ccccc2n1C(C)C(=O)NC(C)(C)C (stereo not given) has an inhibition of 5.62%. Work on CC(NC(=O)Nc1cccc([N+](=O)[O-])c1)c1ccc2c(c1)OCO2 (stereo not given) yielded an inhibition of 8.55%. For O=C(NNc1ccccn1)c1ccc(Cl)nc1, the inhibition was 74% (active). O=C(Nc1nccs1)C1CCN(S(=O)(=O)c2ccc(Cl)c(C(F)(F)F)c2)CC1 showed an inhibition of -4.59%. Work on COC(=O)c1ccc(COC(=O)C2CCN(S(=O)(=O)c3c(Cl)cccc3Cl)CC2)o1 yielded an inhibition of 1.49%. Work on Cc1[nH]c2ccccc2c1C(=O)c1cc([C@H](NC(=O)OC(C)(C)C)C(C)C)sc1N yielded an inhibition of -16.6%. CCNC(=O)CC1C(=O)N(c2ccc(OC)cc2)C(=O)N1CCOC (stereo not given) gave an inhibition of 2.8%. In the case of O=C(NCCCN1CCOCC1)C1CCCN(S(=O)(=O)N2CCCCC2)C1 (stereo not given), the inhibition is reported as -6.18%. Work on CC(C)CCOc1ccc(C(=O)C[N+]2(C)CCOCC2)cc1 yielded an inhibition of 1.19%. CCCc1cc(-c2n[nH]c(=S)n2CC)c2ccccc2n1 gave an inhibition of -2.69%. In the case of CCCOc1ccc(C(=O)C(CCC(CNCC)C(=O)c2ccc(OCCC)cc2)CNCC)cc1 (stereo not given), the inhibition is reported as 34.9% (active). For CCCCCCNC(=O)O[C@H]1CN(C(=O)OC(C)C)N(C(=O)OC(C)C)[C@@H]2CN(S(=O)(=O)c3ccc(C)cc3)C[C@]12O, the inhibition was -9.24%. CCOC(=O)[C@]12CCCC=C1N(Cc1ccc3c(c1)OCO3)C(=O)[C@H](CC(=O)N1CCN(C(=O)c3ccco3)CC1)C2 showed an inhibition of 5.36%.

From PubChem BioAssay AID602281 (The Scripps Research Institute Molecular Screening Center, 2012)
